# From PubChem
# A selection: hits, their analogues and other compounds. The true share with any hit is near 18%.
# TDP1 inh = qHTS Assay for Inhibitors of Tyrosyl-DNA Phosphodiesterase (TDP1). AID 485290, 2010. Potency, µM (series often up to 130 µM), usual class: inhibitors. Tyrosyl-DNA phosphodiesterase 1 (Homo sapiens), Q9NUW8. actives 0.28% (n = 350,000). recombinant TDP1, AlphaScreen DNA substrate cleavage; note: nearly all actives have a fitted effect of over 40% in size
#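 Here, a 5' biotin and 3' phosphotyrosine-FITC DNA oligonucleotide reports Tdp1 activity: intact substrate bridges AlphaScreen beads, while cleavage leaves a 3' phosphate and drops signal. All incubations at room temperature.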
# CtBP-E1A blk = qHTS Assay for Inhibitors of the CtBP/E1A Interaction; AlphaScreen GST-E1A/His-CtBP binding, 1536-well; active compounds read low; activity change, % (concentration not given with the values); actives 0.49% (n = 340,000); AID 651724, 2012; in the data active = activity change below about -65%; inconclusive = mostly about -30% to -63%
#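 GST-E1A and His-tagged CtBP (125 nM each as 5X stock) were preincubated with pin-transferred compound for 2 h at 37 °C in the dark, then glutathione donor and nickel acceptor beads were added for 1 h before AlphaScreen reading.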
# IL1B secr inh = qHTS for Inhibitors of Inflammasome Signaling: IL-1-beta AlphaLISA Primary Screen; THP-1 LPS/ATP IL-1B secretion, AlphaLISA, 16 h; active compounds read low; activity change, % at 57.5 µM; actives 4.7% (n = 360,000); AID 743279, 2014; in the data active = activity change below about -50%; inconclusive = mostly about -30% to -49%
#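 Secreted IL-1B measured by AlphaLISA bead assay after 16 h compound exposure of THP-1 cells; compounds (final up to 57.5 uM) added 1 h before LPS (250 ng/mL) and ATP (1.25 mM) stimulation; lower signal means less secretion.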
# DT40 TDP1 no CPT = qHTS for Inhibitors of human tyrosyl-DNA phosphodiesterase 1 (TDP1): qHTS in cells in absence of CPT; actives 15% (n = 420,000); Potency, µM (top dose mostly 46.2 µM), usual class: inhibitors; DT40 Tdp1-/- hTDP1 cells, no CPT, ATP luminescence, 48 h; note: nearly all actives have a fitted effect of over 55% in size
#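 Growth of hTDP1-complemented DT40 Tdp1-knockout cells is measured by ATP luminescence after at least 48 hr compound exposure at 37 °C, with DMSO substituting for the 20 nM CPT used in the parallel screen.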
# DT40 TDP1 CPT = qHTS for Inhibitors of human tyrosyl-DNA phosphodiesterase 1 (TDP1): qHTS in cells in presence of CPT; chicken DT40 Tdp1-/-;hTDP1 cells + 20 nM CPT, ATP luminescence, 48 h; Potency, µM (series often up to 46.2 µM), most hits filed as inhibitors; actives 12% (n = 420,000); AID 686979, 2013; note: nearly all actives have a fitted effect of over 55% in size
#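 Cell growth measured by CellTiter-Glo luminescence after a minimum 48 h, 37 C compound exposure with 20 nM CPT in Tdp1-knockout DT40 cells stably expressing hTDP1, seeded 400/well; qHTS titration format.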
# Six1-Eya2 blk = qHTS Assay for Inhibitors of the Six1/Eya2 Interaction; Homeobox protein SIX1 (Homo sapiens) + Protein phosphatase EYA2 (Homo sapiens), …; AlphaScreen GST-Six1/His-Eya2 binding, biochemical; active compounds read low; activity change, % (test concentration not listed); actives 0.56% (n = 360,000); AID 651725, 2012; in the data active = activity change below about -65%; inconclusive = mostly about -30% to -63%
# Target sequence (O00167 whole entry, looked up): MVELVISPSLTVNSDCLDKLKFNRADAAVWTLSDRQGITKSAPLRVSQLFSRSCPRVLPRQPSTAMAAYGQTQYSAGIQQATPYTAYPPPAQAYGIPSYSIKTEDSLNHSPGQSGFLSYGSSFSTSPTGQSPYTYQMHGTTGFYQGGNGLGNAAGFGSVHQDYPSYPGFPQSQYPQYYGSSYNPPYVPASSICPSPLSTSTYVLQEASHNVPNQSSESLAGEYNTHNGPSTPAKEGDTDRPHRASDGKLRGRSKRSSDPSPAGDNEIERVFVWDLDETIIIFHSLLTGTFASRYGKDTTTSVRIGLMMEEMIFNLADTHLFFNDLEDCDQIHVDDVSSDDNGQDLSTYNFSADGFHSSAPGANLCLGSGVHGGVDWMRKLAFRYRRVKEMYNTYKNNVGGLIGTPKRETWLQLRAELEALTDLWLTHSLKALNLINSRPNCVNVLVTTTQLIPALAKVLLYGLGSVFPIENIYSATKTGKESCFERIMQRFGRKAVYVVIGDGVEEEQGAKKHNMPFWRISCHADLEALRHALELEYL
# Target sequence (Q15475 whole entry, looked up): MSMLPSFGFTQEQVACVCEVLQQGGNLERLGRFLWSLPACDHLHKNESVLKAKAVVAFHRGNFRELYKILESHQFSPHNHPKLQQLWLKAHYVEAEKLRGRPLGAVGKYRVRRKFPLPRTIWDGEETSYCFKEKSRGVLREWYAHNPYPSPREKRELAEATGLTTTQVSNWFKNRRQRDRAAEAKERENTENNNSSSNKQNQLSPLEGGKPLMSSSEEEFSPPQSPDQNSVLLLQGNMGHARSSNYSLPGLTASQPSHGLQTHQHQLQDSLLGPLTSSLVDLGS
#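 Six1/Eya2 binding was read as AlphaScreen signal after compounds were pinned into GST-Six1 plus His-tagged Eya2 (5X stock 250/500 nM) in pH 8.0 Tris/NaCl/TCEP buffer, beads added, then incubated 1 h, 37 C, dark.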
# Hits are given with their value; 0 = inactive; ? = inconclusive; - = not tested or not shown; ! = a repeat was not active. Unless noted, calls come from the whole dose curve; as a rule, active = well fitted curve in the direction sought with a large enough effect; inconclusive = small, poorly fitted or top-dose-only effect, or another doubt; inactive = no such curve, though single readings can be large; an effect the other way counts as inactive or inconclusive.
SMILES,TDP1 inh,CtBP-E1A blk,IL1B secr inh,DT40 TDP1 no CPT,DT40 TDP1 CPT,Six1-Eya2 blk
NC1=NC2OC(CO)C(O)C2O1 (stereo unspecified),-,0,0,0,0,0
N/C(=N/OC(=O)c1ccc(Cl)cc1)c1ncc([N+](=O)[O-])s1,-,-,0,21µM,16µM,0
O=c1ccn(CCc2c[nH]c3ccccc23)c2c1CCCC2,0,0,-58,0,0,0
Cc1cccc(NC(=O)CSc2ncnc3nc[nH]c23)c1C,0,0,0,0,0,0
Cc1cc(O)c(-c2cc(C(=O)Nc3ccc(S(=O)(=O)N4CCOCC4)cc3)[nH]n2)cc1C,0,-71.8,-104.8,18.4µM,?,?
Cc1ccc(CNC(=O)NC2CCCCC2)cc1,0,0,0,0,0,0
Cc1cc(=O)[nH]c(SCC(=O)Nc2ccc(S(=O)(=O)N3CCCCC3)cc2)n1,0,0,0,0,0,0
COc1ccc(C2CC=C(C(C)=O)CN2S(=O)(=O)c2ccc(Cl)cc2)cc1 (stereo unspecified),-,0,0,16µM,16µM,0
Cc1ccc(-c2cc(C(=O)N3CCN(S(=O)(=O)c4ccc(Br)cc4)CC3)[nH]n2)cc1C,0,-,-,8.2µM,9.2µM,-
Cc1ccc(NC(=O)Cn2c(=O)cnc3ccccc32)cc1S(=O)(=O)N1CCCCC1,0,0,0,?,?,0
CCn1c(=NC(=O)c2cccc(N3C(=O)CCC3=O)c2)sc2c(C)ccc(OC)c21,0,0,0,0,18µM,0
CCOC(=O)Cc1csc(NC(=O)c2ccoc2C)n1,0,0,0,0,?,0
CCOc1ccc(-c2n[nH]c(=S)n2Cc2ccccc2)cc1,0,-,0,21µM,?,0
O=C(COc1ccccc1Cl)Nc1cnn(Cc2ccccc2)c1,0,0,0,?,0,0
O=C(OCCN1CCOCC1)c1ccc(Cl)cc1Cl,-,-,0,0,0,0
COc1ccccc1C(=O)NNC(=O)C(=O)Nc1ccc(C)c(Cl)c1,0,0,0,?,?,0
Cc1cc(C)c(/C=C/c2onc(C)c2S(=O)(=O)N2CCC(C(=O)NCc3ccccc3Cl)CC2)c(C)c1,0,-,-,?,0,-
Cc1cc[n+](CC[n+]2ccc(C)cc2)cc1,-,-,0,0,0,0
COc1ccc(NC(=O)CN2CCN(CC(=O)Nc3ccccc3F)CC2)c(OC)c1,0,0,0,?,23µM,0
Oc1ccccc1-c1nc2cnccn2c1Nc1ccc(Cl)cc1,0,-,-,?,?,-
CCC(C)NC(=O)C(Cc1ccccc1)NS(=O)(=O)c1cccc2nsnc12 (stereo unspecified),0,0,0,0,0,0
Cc1sc2ncnc(N3CCC(C(=O)Nc4ccc(Cl)c(Cl)c4)CC3)c2c1C,0,0,0,?,?,0
CCc1ccc(N2CC(C(=O)OCC(=O)Nc3ccccc3C)CC2=O)cc1 (stereo unspecified),0,0,0,0,0,0
O=C(CC(=O)c1ccccc1O)c1cccc(F)c1,0,0,0,4.1µM,6.5µM,0
COc1ccccc1N(CC(=O)NCCSCc1ccc(Cl)cc1)S(C)(=O)=O,0,0,0,23.1µM!,20.6µM,0
Cc1ccc(C(=O)NNC(=O)CSc2nnc(-c3ccccc3)n2Cc2ccccc2)cc1,0,0,0,?,?,0
COc1ccc(C2c3[nH]c4ccccc4c3C[C@H]3C(=O)N(C4CCN(Cc5ccccc5)CC4)CC(=O)N23)c(OC)c1 (stereo partly specified),-,-,0,14.6µM,?,0
